# PubChem BioAssay (Tox21)
# Inconclusive results are not listed. A call without a number means that no potency is given here. Calls of active or inactive are those of the source. Unless noted, calls follow the shape of the dose curve; as a rule, active = well fitted curve in the direction sought with a large enough effect in the repeat runs; inconclusive = weak or mixed curves; inactive = no such curve, though single readings can be large; an effect the other way counts as inactive or inconclusive.
# Experiments:
# [1] = qHTS assay to identify small molecule antagonists of the androgen receptor (AR) signaling pathway using the MDA cell line in the presence of 0.5 nM R1881 - cell viability counter screen (AID 1259242); also: nearly all actives have a fitted effect of over 45% in size
# How it was run: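 Human breast carcinoma MDA-kb2 cells, cultured without CO2, receive compounds alongside 0.5 nM (final) R1881 agonist. After 16 hr at 37C, viability is taken as live-cell protease signal.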
# [2] = qHTS assay to identify small molecule HDAC inhibitors (AID 1259364); also: potency is read from the fitted curve at half-maximal effect;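 also: wild-type HCT-116 cells with endogenous class I/II HDAC activity; nearly all actives have a fitted effect of over 45% in size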; as to activity change, negative = inhibition: top concentration of the series differs between compounds
# How it was run: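 After a 2 hr compound incubation (37C, 5% CO2), HCT-116 cells seeded at 1,500/well the day before received HDAC-Glo reagent; signal read as luminescence after 30 min at room temperature.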
# [3] = qHTS assay to identify small molecule agonists of the sonic hedgehog signaling (Shh) pathway - cell viability counter screen (AID 1259366); also: nearly all actives have a fitted effect of over 50% in size; also: potency is read from the fitted curve at half-maximal effect
# How it was run: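 In quantitative high-throughput format, 3T3 Gli1-Luc cells were exposed to compounds for 24hr and multiplexed for viability using CellTiter-Fluor, incubated 1hr at 37C before the fluorescence read.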
# [4] = qHTS assay to identify small molecule antagonists of the sonic hedgehog signaling (Shh) pathway - cell viability counter screen (AID 1259367); also: nearly all actives have a fitted effect of over 55% in size; also: potency is read from the fitted curve at half-maximal effect
# How it was run: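 Cytotoxicity was assessed in parallel with Shh reporter activity by measuring live-cell protease fluorescence (CellTiter-Fluor) in NIH/3T3 cells stably carrying Gli1-Luc, treated with compound under conditioned medium stimulation for 23 hr plus 1 hr reagent incubation.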
# [5] = qHTS assay to identify small molecule agonists of the sonic hedgehog signaling (Shh) pathway (AID 1259368; calls by dose curve;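 also: NIH/3T3-derived 3T3Gli1-Luc cells carrying a stable Gli1-driven firefly luciferase reporter; series mostly up to about 92 µM; nearly all actives have a fitted effect of over 15% in size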)
# How it was run: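 Stable NIH/3T3 Gli1-Luc reporter clone; 24 hr cpd exposure after a 4 hr settling period; luminescence endpoint.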
# [6] = qHTS assay to identify small molecule HDAC inhibitors - cell viability counter screen (AID 1259365); also: series mostly up to about 92 µM; nearly all actives have a fitted effect of over 50% in size
# How it was run: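 Measured quantity is CellTiter-Glo luminescence from wild-type HCT-116 cells after compound incubation of 2hr at 37C, 5% CO2; reagent developed 30min at room temperature.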
# [7] = molecular target: Estrogen receptor (Homo sapiens) (UniProt P03372); assay: qHTS assay to identify small molecule antagonists of the estrogen receptor alpha (ER-alpha) signaling pathway using the BG1 cell line in the presence of 0.1 nM 17-beta-estradiol (AID 1259244); also: nearly all actives have a fitted effect of over 50% in size; also: potency is read from the fitted curve at half-maximal effect
# How it was run: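 Seeding of stripped-serum-adapted VM7Luc4E2 cells, 24 h attachment, compound transfer, then 0.1 nM final 17beta-estradiol; after 22 h incubation, ONE-Glo reagent and luminescence reading.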
# [8] = qHTS assay to identify small molecule phospholipidosis (PLD) inducers (AID 1259344; active = well fitted curve in the direction sought with a large enough effect; an effect the other way counts as inactive or inconclusive)
# How it was run: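 Cells (HepG2, 900 per well) attach for 4 h, receive LipidTOX Red and compound together, incubate 24 h at 37 C, are fixed 30 min with paraformaldehyde/Hoechst, then imaged at one site per well.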
# Chain of Estrogen receptor (Homo sapiens) (P03372 whole entry, looked up): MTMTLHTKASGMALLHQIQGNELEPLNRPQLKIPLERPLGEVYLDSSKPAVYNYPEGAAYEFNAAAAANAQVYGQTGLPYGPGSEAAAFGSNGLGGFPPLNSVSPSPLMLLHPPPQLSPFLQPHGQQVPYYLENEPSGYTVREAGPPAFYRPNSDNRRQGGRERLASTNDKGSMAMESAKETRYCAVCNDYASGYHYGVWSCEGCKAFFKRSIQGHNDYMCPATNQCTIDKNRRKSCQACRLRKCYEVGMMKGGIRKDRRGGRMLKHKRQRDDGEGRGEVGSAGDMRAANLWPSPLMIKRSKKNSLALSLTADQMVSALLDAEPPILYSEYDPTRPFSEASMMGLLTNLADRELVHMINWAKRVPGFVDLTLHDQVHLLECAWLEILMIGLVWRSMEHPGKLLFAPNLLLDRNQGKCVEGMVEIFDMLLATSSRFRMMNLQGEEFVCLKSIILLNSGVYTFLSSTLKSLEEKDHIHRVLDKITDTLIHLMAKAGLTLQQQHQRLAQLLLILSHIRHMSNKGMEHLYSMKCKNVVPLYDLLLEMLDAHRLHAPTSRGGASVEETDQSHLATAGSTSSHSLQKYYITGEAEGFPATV
smiles,measurement,setting,value
OCCN1CCN(CCO)CC1,outcome,[1],inactive
same,Potency,[2],inactive
same,Potency,[3],inactive
same,Potency,[4],inactive
same,Potency,[5],inactive
CCN(O)CC,outcome,[1],inactive
same,Potency,[2],26.7 µM (active)
same,Potency,[3],30 µM (active)
same,Potency,[5],inactive
CCC(=O)c1ccc2c(c1)N(CCCN(C)C)c1ccccc1S2,outcome,[1],inactive
same,Potency,[2],inactive
same,outcome,[6],inactive
same,Potency,[3],inactive
same,Potency,[4],inactive
same,Potency,[5],inactive
Cc1nnc(SCC2=C(C(=O)O)N3C(=O)[C@@H](NC(=O)Cn4cnnn4)[C@H]3SC2)s1,outcome,[1],inactive
same,Potency,[7],inactive
same,outcome,[8],inactive
same,Potency,[2],inactive
same,outcome,[6],inactive
same,Potency,[3],inactive
same,Potency,[4],inactive
same,Potency,[5],inactive
Cc1ccc(C)c(N)c1,outcome,[1],inactive
same,Potency,[7],inactive
same,Potency,[2],inactive
same,outcome,[6],inactive
same,Potency,[3],inactive
same,Potency,[4],inactive
same,Potency,[5],inactive
CC1=C(O)C(=O)OC1C (stereo not given),outcome,[1],inactive
same,Potency,[2],inactive
same,outcome,[6],inactive
same,Potency,[3],inactive
same,Potency,[4],inactive
same,Potency,[5],inactive
COc1ccc(Nc2ccc(OC)cc2)cc1,outcome,[1],inactive
same,Potency,[7],inactive
same,Potency,[2],27.8 µM (active)
same,outcome,[6],inactive
same,Potency,[3],inactive
same,Potency,[5],inactive
O=c1[nH]c(=O)n([C@H]2C[C@H](O)[C@@H](CO)O2)cc1C(F)(F)F,outcome,[1],inactive
same,Potency,[7],inactive
same,outcome,[8],inactive
same,Potency,[2],inactive
same,outcome,[6],inactive
same,Potency,[3],inactive
same,Potency,[4],inactive
same,Potency,[5],inactive
Cc1ccc([N+](=O)[O-])c(N)c1,outcome,[1],inactive
same,Potency,[2],inactive
same,outcome,[6],inactive
same,Potency,[5],inactive
CC(=O)N[C@@H](CC(C)C)C(=O)O,outcome,[1],inactive
same,Potency,[7],inactive
same,outcome,[8],inactive
same,Potency,[2],inactive
same,outcome,[6],inactive
same,Potency,[3],inactive
same,Potency,[4],inactive
same,Potency,[5],inactive
CC1=NN(c2cc(Cl)c(S(=O)(=O)O)cc2Cl)C(=O)C1N=Nc1ccc(S(=O)(=O)O)cc1 (stereo not given),Potency,[2],27.3 µM (active)
same,outcome,[6],inactive
same,Potency,[5],inactive
O=C1CCCc2ccccc21,outcome,[1],inactive
same,Potency,[7],inactive
same,Potency,[2],inactive
same,Potency,[3],inactive
same,Potency,[4],inactive
same,Potency,[5],inactive
C1CCOC1,outcome,[1],inactive
same,Potency,[2],inactive
same,Potency,[3],inactive
same,Potency,[4],inactive
same,Potency,[5],inactive
O=C(CCCl)NCc1ccccc1,outcome,[1],inactive
same,Potency,[7],inactive
same,Potency,[2],inactive
same,outcome,[6],inactive
same,Potency,[3],inactive
same,Potency,[4],inactive
same,Potency,[5],inactive
Cc1c[nH]c(=S)[nH]c1=O,outcome,[1],inactive
same,Potency,[7],inactive
same,Potency,[2],inactive
same,outcome,[6],inactive
same,Potency,[3],inactive
same,Potency,[4],inactive
same,Potency,[5],inactive
O=C1CCCCC1C1CCCCC1 (stereo not given),outcome,[1],inactive
same,Potency,[7],inactive
same,Potency,[2],inactive
same,outcome,[6],inactive
same,Potency,[3],inactive
same,Potency,[4],inactive
same,Potency,[5],inactive
CCCCCCC,outcome,[1],inactive
same,Potency,[7],inactive
same,Potency,[2],inactive
same,outcome,[6],inactive
same,Potency,[3],inactive
same,Potency,[4],inactive
same,Potency,[5],inactive
CCOc1ccccc1N,Potency,[7],30.4 µM (active)
same,Potency,[2],inactive
same,outcome,[6],inactive
same,Potency,[3],inactive
same,Potency,[4],inactive
same,Potency,[5],inactive
COC(=O)c1ccc2cc(C(=O)OC)ccc2c1,"viability change, negative = cytotoxic",[1],1.72% [at 19 µM] (inactive)
same,"activity change, negative = inhibition",[7],-28.1% [at 19 µM] (inactive)
same,"activity change, negative = inhibition",[2],-8.76% [at 19 µM] (inactive)
same,"activity change, negative = cytotoxicity",[6],-11% [at 19 µM] (inactive)
same,"viability change, negative = cytotoxic",[3],0.624% [at 19 µM] (inactive)
same,"viability change, negative = cytotoxic",[4],-4.66% [at 19 µM] (inactive)
same,activity change,[5],"6.39% [at 18.9 µM, stronger effect = higher value] (inactive)"
CC[C@H]1CC[C@H](NCc2cc3c(cc2OC)[C@H]2C[C@H]2C(=O)N3C)[C@H](c2ccccc2)N1,outcome,[1],inactive
same,Potency,[2],inactive
same,outcome,[6],inactive
same,Potency,[4],8.63 µM (active)
same,Potency,[5],inactive
CCCCCCCCCCCCCCCCOP(=O)([O-])OCC[N+](C)(C)C,outcome,[1],inactive
same,outcome,[8],inactive
same,Potency,[2],inactive
same,outcome,[6],inactive
same,Potency,[3],inactive
same,Potency,[5],inactive
CCOC(=O)COc1ccc2c(c1)CC(NCC(O)c1cccc(Cl)c1)CC2 (stereo not given),outcome,[1],inactive
same,Potency,[2],inactive
same,outcome,[6],inactive
same,Potency,[3],21.9 µM (active)
same,Potency,[4],27.5 µM (active)
same,Potency,[5],inactive
CC(C)S,outcome,[1],inactive
same,Potency,[7],inactive
same,Potency,[2],inactive
same,Potency,[3],inactive
same,Potency,[5],inactive
CCCCC(=O)O[C@]1(C(=O)CO)[C@H](C)C[C@H]2[C@@H]3CCC4=CC(=O)C=C[C@]4(C)[C@@]3(F)[C@@H](O)C[C@@]21C,outcome,[1],inactive
same,Potency,[7],inactive
same,outcome,[8],inactive
same,Potency,[2],inactive
same,Potency,[3],inactive
same,Potency,[5],inactive
Cc1cccc(C)c1NC(=O)CN1CCCCCC1,outcome,[1],inactive
same,Potency,[7],inactive
same,outcome,[8],inactive
same,Potency,[2],inactive
same,outcome,[6],inactive
same,Potency,[3],inactive
same,Potency,[5],inactive
O=C(O)C(=O)Cc1c[nH]c2ccccc12,outcome,[1],inactive
same,Potency,[2],inactive
same,Potency,[3],inactive
same,Potency,[4],inactive
same,Potency,[5],inactive
CC(C)=CCCC(C)CCOC=O (stereo not given),outcome,[1],inactive
same,Potency,[2],inactive
same,outcome,[6],inactive
same,Potency,[3],inactive
same,Potency,[5],inactive
CCOc1ccc(NC(N)=O)cc1,outcome,[1],inactive
same,Potency,[7],inactive
same,Potency,[2],inactive
same,outcome,[6],inactive
same,Potency,[3],inactive
same,Potency,[4],inactive
same,Potency,[5],inactive
CCCN(CCC)C(=O)C(CCC(=O)O)NC(=O)c1ccccc1 (stereo not given),outcome,[1],inactive
same,outcome,[8],inactive
same,Potency,[2],inactive
same,outcome,[6],inactive
same,Potency,[3],inactive
same,Potency,[5],inactive
